Inconclusive results are not listed. Active and inactive are the calls of the source. Rule for the calls: active = hit-call score of the fitted dose curve at least 0.9, where 1 is the maximum; inconclusive = response in the unintended direction; inactive = score below 0.9.
molecular target: rat Opioid Receptor, Non-selective Binding, Oprm1 (gene 25601) (UniProt P33535); assay: NVS_GPCR_rOpiate_NonSelective: NovaScreen (NVS) G Protein-Coupled Receptor Assay for rat Opioid Receptor, Non-selective Binding (AID 2283318)
Sequence (P33535 whole entry, looked up): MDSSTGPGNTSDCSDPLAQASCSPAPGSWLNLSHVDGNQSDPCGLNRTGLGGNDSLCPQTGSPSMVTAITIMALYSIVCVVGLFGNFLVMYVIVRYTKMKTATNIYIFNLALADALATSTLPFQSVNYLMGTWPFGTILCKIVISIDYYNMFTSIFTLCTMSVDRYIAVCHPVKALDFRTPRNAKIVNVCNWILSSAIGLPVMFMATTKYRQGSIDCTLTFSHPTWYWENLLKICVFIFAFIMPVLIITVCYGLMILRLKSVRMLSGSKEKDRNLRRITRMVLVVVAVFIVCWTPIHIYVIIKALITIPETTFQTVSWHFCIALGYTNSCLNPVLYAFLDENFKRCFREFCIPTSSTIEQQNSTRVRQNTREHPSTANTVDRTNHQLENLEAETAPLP
Procedure: NVS_GPCR_rOpiate_NonSelective is a biochemical, single-readout assay that uses extracted gene-proteins from Rat forebrain membranes in a tissue-based cell-free assay. Measurements were taken 1.5 hours after chemical dosing in a 48-well plate.NVS_GPCR_rOpiate_NonSelective is one of one assay component(s) measured or calculated from the NVS_GPCR_rOpiate_NonSelective assay. It is designed to make measurements of radioligand binding, a form of binding reporter, as detected with scintillation counting signals by Filter-based radiodetection technology.Data from the assay component NVS_GPCR_rOpiate_NonSelective was analyzed into 1 assay endpoint. This assay endpoint, NVS_GPCR_rOpiate_NonSelective, was analyzed in the positive analysis fitting direction relative to DMSO as the negative control and baseline of activity. Using a type of binding reporter, loss-of-signal activity can be used to understand changes in the binding as they relate to the gene Oprm1. Furthermore, this assay endpoint can be referred to as a primary readout, because the performed assay has only produced 1 assay endpoint. To generalize the intended target to other relatable targets, this assay endpoint is annotated to the gpcr intended target family, where the subfamily is rhodopsin-like receptor.
Binding assays used specific radioligands (tritiated, iodinated) with non-radioactive competitive displacement ligands in agonist or antagonist protocols (as indicated) and various reference compounds and inhibitors to titrate specific binding to receptors and transporters. Most enzyme assays (CYPs, kinases, phosphatases, proteases, HDACs) used recombinant protein and specific substrates (fluorescence mostly, some colorimetric and radioactive) and inhibitors, followed by a biochemical separation of substrate and product. All assays for the biochemical HTS were initially run in duplicate at a single concentration (10 uM for CYP450 assays and 25 uM for all others). […] Each assay was run with positive and negative controls, and concurrent controls on every plate. The follow-up (secondary) screen tested active chemical-pairs in concentration series, as well as a few additional assays not tested in the primary screen, some selected negative inactives, and several cases re-run in the concentration series for confirmatory purposes.

AC50, active:
NCc1cccc(C2CCN(C(=O)c3ccc(C#Cc4ccccc4F)o3)CC2)c1 12.1 µM
c1ccc(C[n+]2cccc3ccccc32)cc1 14.5 µM
CN(C[C@@H](CC[N+]12CCC(C3CCCCC3)(CC1)CC2)c1ccc(Cl)c(Cl)c1)C(=O)c1cc(C(F)(F)F)cc(C(F)(F)F)c1 35.5 µM
O=C1c2ccccc2C(=O)N1CCc1noc(-c2ccc(CN3CCCCCC3)s2)n1 21.1 µM
COc1ccc2cc(S(=O)(=O)N[C@H](CC(=O)N[C@H](Cc3ccc(CN4[C@H](C)CCC[C@@H]4C)cc3)C(=O)N(C)C(C)C)c3ccc4c(c3)OCO4)ccc2c1 17.7 µM
CN(C)c1ccc(C(=C2C=CC(=[N+](C)C)C=C2)c2ccc(N(C)C)cc2)cc1 2.21 µM
Cc1occc1C(=O)Nc1ccc(C(=O)N2CCC(F)(F)/C(=C\C(=O)N3CCC(N4CCCCC4)CC3)c3ccccc32)cc1 5.85 µM
CC/C(=C(/CC)c1ccc(O)cc1)c1ccc(O)cc1 12 µM
CCN(Cc1cccnc1)C(=O)c1cccc(Cl)c1[C@]1(C)C(=O)N(Cc2ccc(OC)cc2OC)c2ccc(Cl)cc21 5.25 µM
Clc1cc(Cl)c2c(c1)N=C1CCCCCN1C2 7.31 µM
COc1cccc([C@H](O)C2CCN(CCc3ccc(F)cc3)CC2)c1OC 6.91 µM
O=c1[nH]sc2ccccc12 19.6 µM
CN(C)C(=O)C1(N2CCCCC2)CCN(CC[C@@]2(c3ccc(Cl)c(Cl)c3)CN(C(=O)c3ccccc3)CCO2)CC1 1.73 µM

outcome, inactive:
CCN(CC)C(=O)c1cc(S(=O)(=O)Cc2ccccc2)c(N2CCC(c3ccccc3)CC2)cc1N(CC)CCN(C)C
Clc1ccccc1C(c1ccccc1)(c1ccccc1)n1ccnc1
O=C(O)Cc1cc(I)c(Oc2ccc(O)c(I)c2)c(I)c1
